Bioassay records (PubChem BioAssay)
RXFP1 antagonist: qHTS Assay for Antagonists of the Relaxin Receptor RXFP1 | HEK293-RXFP1, relaxin-stimulated cAMP HTRF, 30 min; active compounds read low | activity change, negative = inhibition, % at 57.5 µM | hit rate 0.59% among 350,000;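 active = activity change of -60% or lower, but not beyond a set lower limit; inconclusive = change between -60% and -40%, or beyond the set limit; inactive = change above -40%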
RXFP1 ag: qHTS Assay for Agonists of the Relaxin Receptor RXFP1 | Relaxin receptor 1 (Homo sapiens), Q9HBX9 | HEK293T-RXFP1 cAMP TR-FRET, 30 min; response scale: percent of porcine relaxin response, buffer zero | Potency, µM (titrated, usually from 57.5 µM), most hits filed as activators | hit rate 0.3% among 370,000; also: nearly all actives have a fitted effect of over 60% in size
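HEK293 cells stably expressing RXFP1, treated 30 min at 37C with compounds plus PDE4 inhibitor Ro 20174; cAMP measured by HTRF TR-FRET. Normalized to buffer and 29 nM porcine relaxin; EC50 by Hill fit.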
gsp antag: qHTS for Antagonists of gsp, the Etiologic Mutation Responsible for Fibrous Dysplasia/McCune-Albright Syndrome: qHTS; gsp-mutant cells, cAMP HTRF, 30 min; Potency, µM (doses to about 76.9 µM), most hits filed as inhibitors; hit rate 0.4% among 340,000; AID 624288, 2012; calls by dose curve; cell line not stated here;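 also: intracellular cAMP measured with PDE inhibitor Ro 20-1724 present during compound exposure; nearly all actives have a fitted effect of over 65% in size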
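HTRF cAMP read-out (cAMP-d2 plus anti-cAMP antibody-K in lysis buffer, 30 min RT). Before lysis, cells are exposed to compounds with […] for 30 min at 37C in DPBS containing Ca/Mg, BSA and Tween 20.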
S-ASM inh: Inhibitors of Secretory Acid Sphingomyelinase (S-ASM): qHTS. hit rate 0.006% among 340,000. placental ASM, HMU-PC fluorogenic substrate, 60 min. Potency, µM (titrated, usually from 57.5 µM), actives largely listed as inhibitors. AID 504937, 2011
Target sequence (P17405 47-631 limits assumed): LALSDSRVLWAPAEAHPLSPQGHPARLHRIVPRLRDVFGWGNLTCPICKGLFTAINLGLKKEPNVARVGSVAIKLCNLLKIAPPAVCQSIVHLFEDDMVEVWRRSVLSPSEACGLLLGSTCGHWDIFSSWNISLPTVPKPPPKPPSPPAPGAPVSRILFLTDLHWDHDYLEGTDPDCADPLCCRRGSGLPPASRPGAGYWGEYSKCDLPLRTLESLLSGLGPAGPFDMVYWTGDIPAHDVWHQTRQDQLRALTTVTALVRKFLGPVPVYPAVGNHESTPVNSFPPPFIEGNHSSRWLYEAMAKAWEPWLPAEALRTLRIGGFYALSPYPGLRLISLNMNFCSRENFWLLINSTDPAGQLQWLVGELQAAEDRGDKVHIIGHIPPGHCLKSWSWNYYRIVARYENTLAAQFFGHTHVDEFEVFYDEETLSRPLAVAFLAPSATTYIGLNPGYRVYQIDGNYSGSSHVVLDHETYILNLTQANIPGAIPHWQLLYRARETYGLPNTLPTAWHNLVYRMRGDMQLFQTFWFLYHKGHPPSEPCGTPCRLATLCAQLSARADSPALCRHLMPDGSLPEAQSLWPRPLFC
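Fluorescence read-out (Ex 386 nm, Em 447 nm) after stopping the reaction at pH 10. Enzyme: ASM from human placenta; substrate HMU-PC0, 9 uM final; 60 min, 37 °C. Compound preincubation 10 min, ambient temperature.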
a7 integrin act: qHTS for Activators of Integrin-Mediated Alleviation for Muscular Dystrophy. alpha7betagal myoblasts, beta-gal FDG fluorescence, 48 h. Potency, µM (doses to about 38.3 µM), actives largely listed as activators. hit rate 0.064% among 350,000. AID 624291, 2012; also: nearly all actives have a fitted effect of over 60% in size
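Alpha7betagal+/- myoblasts (passage 13) were plated 16-24 hr, then exposed to compounds (1:260 dilution of DMSO stock) for 48 hours at 37C. After MPER lysis, β-galactosidase reporter activity was read as FDG fluorescence (ex 480/em 540) after 30 minutes.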
gsp agonist: qHTS for Agonist of gsp, the Etiologic Mutation Responsible for Fibrous Dysplasia/McCune-Albright Syndrome: qHTS; gsp mutant cells, cAMP HTRF, 30 min; Potency, µM (titrated, usually from 76.9 µM), actives largely listed as activators; hit rate 0.13% among 340,000; AID 624287, 2012; active = well fitted activation curve with a large enough effect; inconclusive = small, poorly fitted or top-dose-only effect, or another doubt; inactive = no such curve, though single readings can be large or run the other way; cell line not stated here;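 also: phosphodiesterase inhibitor Ro 20-1724 added with compounds to block cAMP breakdown; nearly all actives have a fitted effect of over 60% in size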
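Cells in DMEM/10% FBS with G418 were pretreated with compounds in DMSO plus […] (300 uM stock) for 30 min at 37C. cAMP was measured by HTRF (cAMP-d2 plus anti-cAMP antibody-K) after 30 min at room temperature.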
Numbers stand for hits; ! = a repeat was not active; [ ] = dose if it differs, or a comment. Rows were chosen to be rich in hits. Some 1.1% of all compounds tested hit in one or more screens of this group. Unless noted, calls follow the shape of the dose curve; as a rule, active = well fitted curve in the direction sought with a large enough effect; inconclusive = small, poorly fitted or top-dose-only effect, or another doubt; inactive = no such curve, though single readings can be large; an effect the other way counts as inactive or inconclusive.

CSc1nc2ccccc2n1Cc1c(Cl)cccc1Cl was read as RXFP1 antagonist inactive, RXFP1 ag inactive, gsp antag 39.8µM, S-ASM inh inactive, a7 integrin act inactive and gsp agonist inactive.
Screening Cc1oc(-c2ccccc2)nc1CCC(=O)c1ccc(CC2SC(=O)NC2=O)cc1 (centres undefined) returned RXFP1 antagonist inactive.
`O=C(O)c1cn(C2CC2)c2cc(Cl)c(F)cc2c1=O` gave RXFP1 antagonist inactive.
Screening CN1CCN(CC(=O)O)CC1 returned RXFP1 antagonist inactive, RXFP1 ag inactive, gsp antag inactive, S-ASM inh inactive, a7 integrin act inactive and gsp agonist 20µM.
COc1ccc(/C=C(\C#N)C(=O)OCC(=O)NCc2ccccc2)cc1 was read as RXFP1 antagonist inactive, RXFP1 ag inactive, gsp antag inactive, S-ASM inh inactive, a7 integrin act inactive and gsp agonist inactive.
Screening CC(C)(C)C(=O)NC(=S)NNC(=O)c1sc2ccccc2c1Cl returned RXFP1 antagonist inconclusive, RXFP1 ag inactive, gsp antag 50µM, S-ASM inh inactive, a7 integrin act inactive and gsp agonist inactive.
Screening COc1cc2c(cc1OC)C(=O)CC2 returned RXFP1 antagonist inactive.
Screening CCOc1ccc(C(=O)c2cn(CC(=O)Nc3ccc(OC)cc3)c3cc4c(cc3c2=O)OCO4)cc1 returned RXFP1 ag 25µM.
For CN(C)NC(=S)Nc1cccc(C(F)(F)F)c1 the results were RXFP1 antagonist inactive, RXFP1 ag inactive, gsp antag inactive, S-ASM inh inactive, a7 integrin act inactive and gsp agonist inactive[15.4 µM].
For c1ccc2c(c1)[nH]c1c3ccccc3sc21 the results were RXFP1 antagonist inactive, RXFP1 ag inactive, gsp antag inactive, S-ASM inh inactive, a7 integrin act inactive and gsp agonist inactive.
CC1CN(c2ccc([N+](=O)[O-])c(NCCOc3ccc(Cl)cc3)c2)CC(C)N1 (centres undefined) was read as RXFP1 antagonist -97, RXFP1 ag inactive, gsp antag inactive, S-ASM inh inconclusive, a7 integrin act inactive and gsp agonist inactive.
`Cc1ccc(-c2cc(C(=O)NCc3cnn(C)c3C)c3cc(Br)ccc3n2)cc1` gave RXFP1 antagonist inactive, RXFP1 ag 28.2µM!, gsp antag inactive, S-ASM inh inactive, a7 integrin act inactive and gsp agonist inconclusive.
For O=S(=O)(Nc1ccccn1)c1ccc(Cl)cc1 the results were RXFP1 antagonist inactive, RXFP1 ag inactive, gsp antag inactive, S-ASM inh inactive, a7 integrin act inactive and gsp agonist inactive.
`NC(=O)c1ccsc1NC(=O)CN1CCN(S(=O)(=O)c2ccccc2C(F)(F)F)CC1` gave RXFP1 antagonist inconclusive, gsp antag 50µM, S-ASM inh inactive, a7 integrin act inactive and gsp agonist inactive.
`CCOC(=O)/C(C#N)=C\c1c(OCC)n(CC)c2ccccc12` gave RXFP1 antagonist inactive, RXFP1 ag inactive, gsp antag 25.1µM, S-ASM inh inactive, a7 integrin act inactive and gsp agonist inactive[15.4 µM].
For CCC(C)(C)C1CCc2c(sc(NC(=O)c3ccccc3C(=O)O)c2C#N)C1 (centres undefined) the results were RXFP1 antagonist -69, RXFP1 ag inactive, gsp antag inconclusive, S-ASM inh inactive, a7 integrin act inactive and gsp agonist inactive.
`CCOC(=O)c1ccc(OCCN2C[C@H](O)[C@@H](O)[C@H](O)[C@H]2CO)cc1` gave RXFP1 antagonist inactive.
C(=C\c1ccccc1)/CN1CCN(C(c2ccccc2)c2ccccc2)CC1 was read as RXFP1 antagonist inactive, RXFP1 ag inactive, gsp antag inactive and S-ASM inh inactive.
CCC1(c2ccc(F)cc2)NC(=O)N(CC(=O)NCC(=O)Nc2cccc(C)c2C)C1=O (centres undefined) was read as RXFP1 antagonist -79, RXFP1 ag inactive, gsp antag inactive, S-ASM inh inactive, a7 integrin act inactive and gsp agonist inactive[15.4 µM].
Screening CCc1ccc2[nH]c(=O)c(CN(CCN(C)C)C(=S)NCc3ccco3)cc2c1 returned RXFP1 antagonist -64.1, RXFP1 ag inactive, gsp antag inactive, S-ASM inh inactive, a7 integrin act inactive and gsp agonist inactive.
For Cc1oc(-c2ccc(C(=O)NCc3ccc(Cl)cc3)cc2)nc1CS(=O)(=O)c1ccccc1 the results were RXFP1 antagonist inactive and RXFP1 ag inactive.
Screening CN1CCc2c(sc(NC(=O)CSc3ccc(F)cc3)c2-c2nc3ccccc3s2)C1 returned RXFP1 antagonist -96 and RXFP1 ag inactive.
For CC[n+]1c(/C=C/N(C)c2ccccc2)n(-c2ccccc2)c2ccc(-c3nc4ccccc4s3)cc21 the results were RXFP1 antagonist -60.5, RXFP1 ag inactive, gsp antag inconclusive, S-ASM inh inactive, a7 integrin act inactive and gsp agonist inactive[15.4 µM].
COc1cc(C2Nc3c(F)cccc3C3C=CCC32)cc(Br)c1OC (centres undefined) was read as RXFP1 antagonist -64.6, RXFP1 ag inactive, gsp antag inactive, S-ASM inh inactive, a7 integrin act inactive and gsp agonist inactive.
COc1cc(C(=O)NCC2CCCN2S(=O)(=O)c2cccs2)cc(OC)c1OC (centres undefined) was read as RXFP1 antagonist -82, RXFP1 ag inactive, gsp antag inactive, S-ASM inh inactive, a7 integrin act inactive and gsp agonist inactive[15.4 µM].
`Cc1c(CNCCCc2ccccc2)c(C(=O)O)c(C)n1Cc1cccc(Cl)c1` gave RXFP1 antagonist inactive and RXFP1 ag inactive.
Cc1nnc2sc(SCC(=O)N3CCCCC3)nn2c1=O was read as RXFP1 antagonist inactive, RXFP1 ag inactive, gsp antag inactive, S-ASM inh inactive, a7 integrin act inactive and gsp agonist 28µM.
Cc1sc(NC(=O)CSC2=NCCS2)nc1-c1ccccc1 was read as RXFP1 antagonist inactive, RXFP1 ag inactive, gsp antag inactive, S-ASM inh inactive, a7 integrin act inactive and gsp agonist inactive.
`CC(=O)Oc1ccc(C2(c3ccc(OC(C)=O)cc3)Oc3ccccc3NC2=O)cc1` gave RXFP1 antagonist inactive.
